# Screening data as filed in PubChem.
# HT1080 IDH1KD tx – toxicity to HT-1080 IDH1 knockdown cells (counter line); HT-1080 IDH1 knockdown viability, ATP luminescence, 48 h; Potency, µM (titrated, usually from 46.1 µM), most hits filed as cytotoxic; hit rate 2% among 360,000
#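 After a 2 h attachment period, IDH1KD HT-1080 cells took pin-transferred compound for 48 h at 37 °C; ATP-based luminescence after 10 min room-temperature reagent incubation reported viability.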
# TDP1 cell noCPT – qHTS for Inhibitors of human tyrosyl-DNA phosphodiesterase 1 (TDP1): qHTS in cells in absence of CPT. hit rate 15% among 420,000. Potency, µM (titrated, usually from 46.2 µM), hits mostly inhibitors. DT40 Tdp1-/- hTDP1 cells, no CPT, ATP luminescence, 48 h; note: nearly all actives have a fitted effect of over 55% in size
#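 Growth of hTDP1-complemented DT40 Tdp1-knockout cells is measured by ATP luminescence after at least 48 hr compound exposure at 37 °C, with DMSO substituting for the 20 nM CPT used in the parallel screen.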
# IL-1B inflam inh – inflammasome signaling inhibition, IL-1 beta readout; activity change, % at 57.5 µM; hit rate 4.7% among 360,000; THP-1 LPS/ATP IL-1B secretion, AlphaLISA, 16 h; stronger effect = lower value; AID 743279; in the data active = activity change below about -50%; inconclusive = mostly about -30% to -49%
#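 THP-1 cells pretreated 1 hr with compounds (up to 57.5 uM final), then stimulated with LPS (250 ng/mL final) plus ATP (1.25 mM final); secreted IL-1B measured by AlphaLISA after 16 hr, decreased signal indicating inhibition.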
# ELG1 DNA repair – ELG1-dependent DNA repair inhibition. HEK293T ELG1-luciferase reporter, luminescence, 16 h; DNA damage induced by 5-fluorouridine. Potency, µM (highest dose often 46.1 µM), usual class: inhibitors. hit rate 2.3% among 330,000; note: nearly all actives have a fitted effect of over 55% in size
#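 Quantitative HTS, concentration-response format. 2,000 cells/well co-treated with 5-fluorouridine and compound, 16 hr in 5% CO2 at 37 °C; ONE-Glo luminescence read after 30 min.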
# DT40 TDP1 CPT – DT40-hTDP1 cell growth loss with CPT | chicken DT40 Tdp1-/-;hTDP1 cells + 20 nM CPT, ATP luminescence, 48 h | Potency, µM (highest dose often 46.2 µM), actives largely listed as inhibitors | hit rate 12% among 420,000 | AID 686979; note: nearly all actives have a fitted effect of over 55% in size
#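 Chicken DT40 Tdp1-/- cells complemented with human TDP1, 400 cells/well, exposed to compounds plus 20 nM camptothecin for at least 48 h at 37 C; viability read as ATP content by CellTiter-Glo luminescence.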
# HT1080-NT tox – kills 2HG-producing HT-1080-NT fibrosarcoma cells; HT-1080-NT fibrosarcoma viability, CellTiter-Glo ATP luminescence, 48 h; hit rate 1.6% among 360,000; Potency, µM (top dose mostly 46.1 µM), most hits filed as cytotoxic;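 note: NT is the 2HG producing partner of a matched IDH1 knockdown line; nearly all actives have a fitted effect of over 55% in size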
#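 Fibrosarcoma NT cells, 750 per well in 5% FBS RPMI, were exposed to compound for 48 hours. Viability: CellTiter-Glo luminescence.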
# Hits are given with their value; – = inactive; ? = inconclusive; · = no result given; [ ] = another dose, or the depositor's remark. This is a sample that favours compounds with a hit; in the whole collection about 19% have one here. Unless noted, calls come from the whole dose curve; as a rule, active = well fitted curve in the direction sought with a large enough effect; inconclusive = small, poorly fitted or top-dose-only effect, or another doubt; inactive = no such curve, though single readings can be large; an effect the other way counts as inactive or inconclusive.
SMILES,HT1080 IDH1KD tx,TDP1 cell noCPT,IL-1B inflam inh,ELG1 DNA repair,DT40 TDP1 CPT,HT1080-NT tox
O=[N+]([O-])c1nccn1CC(O)CO (configuration not stated),–,–,–,·,–,–
O=C(NCCCN1CCOCC1)c1cccc(S(=O)(=O)N2CCc3ccccc32)c1,–,23.1µM,–,·,?,–
COc1cccc(CNC(=O)COC(=O)c2nc(Cl)c(Cl)c(Cl)c2Cl)c1,–,?,-100.6,–,0.0082µM,?
CC(=O)Nc1ccc(NC(=O)C(C)OC(=O)c2ccc3[nH]c(C)c(C)c3c2)cc1 (configuration not stated),–,–,–,?,–,–
Cc1nn(Cc2ccccc2Cl)c2sc(C(=O)Nc3ccccc3N3CCOCC3)cc12,–,?,–,23µM,10µM,–
COc1ccc2nc(NC(=O)c3cccc(-c4cc5ccccc5oc4=O)c3)sc2c1,18µM,16µM,–,–,16µM,15µM
CC(C)Oc1ccccc1-c1nc(SCC(=O)c2ccc(F)cc2)n[nH]1,·,16µM,·,·,21µM,·
CCN(CC)c1ccc(NS(=O)(=O)c2ccc3c(c2)oc(=O)n3C)c(C)c1,–,?,–,?,25.9µM,–
N#Cc1ccc(N/N=C/c2cn(-c3ccccc3)nc2-c2ccccc2)c([N+](=O)[O-])c1,–,8.2µM,–,–,3.7µM,–
O=C1c2ccccc2C(=O)N1CCCCN(C(=O)c1cc2ccccc2oc1=O)c1ccc(Cl)cc1,–,–,–,23µM,–,–
CCOC(=O)N1CCN(C(=O)c2cn(C)c3ccc(S(=O)(=O)N(C)C4CCCCC4)cc3c2=O)CC1,–,–,–,–,–,–
CCN1C[C@@H]2[C@@H]3C(=O)N(C)C(=O)[C@@H]3[C@](CC)(C1=O)N2C(=O)c1ccc(C)cc1,–,–,–,·,–,–
COc1cccc(C2=C(C(C)=O)Sc3nnc(C4CCCCC4)n3N2C(C)=O)c1,·,11.6µM,·,·,7.31µM,·
COc1cc(C(=O)COC(=O)C2CCN(c3ccc(C(F)(F)F)cn3)CC2)ccc1OC(F)F,–,–,–,–,–,–
O=C1c2sc3nc4ccccc4n3c2C(=O)N1c1ccccc1Cl,–,7.3µM,?,?,2.6µM,–
Cc1ccc(NC(=O)C2(C)CCN2C(=O)CC(c2ccccc2)c2ccccc2)cc1 (configuration not stated),–,?,–,·,?,–
CCOc1ccc(N(C)C(=O)CS(=O)(=O)c2cccc3nsnc23)cc1,·,?,·,·,–,·
CCc1nc2c(OCc3cccc(Cl)c3)cccn2c1N(C)C(C)=O,–,?,–,·,?,–
O=S(=O)(c1cccc(-c2nc3n(n2)Cc2ccccc2-3)c1)N1CCCCC1,–,?,–,–,?,–
O=C(Cn1nc(-c2ccccc2)c2c(c1=O)CCCC2)Nc1ccc(F)c(Cl)c1,·,–,·,·,–,·
O=C(Nc1nc2c(s1)CCCC2)c1cccc(S(=O)(=O)N2CCCc3ccccc32)c1,–,23.1µM,–,–,25.9µM,–
CCCCC1Cc2[nH]c(=S)[nH]c(=O)c2C(c2ccc(Cl)cc2)O1 (configuration not stated),–,?,–,·,?,–
CCCSc1ccc([C@@H]2[C@H]3C(=O)N(CC)C(=O)[C@H]3[C@]3(C(=O)OC)CCCCN23)cc1,–,16µM,–,–,?,–
O=C(CCNS(=O)(=O)c1ccccc1)N1CCN(C(c2ccccc2)c2ccccc2)CC1,·,·,·,23µM,·,·
Cc1c(CC(=O)O)c(=O)oc2c(C)c3occ(-c4ccc(Br)cc4)c3cc12,–,16µM,–,–,–,–
SMILES,HT1080 IDH1KD tx,TDP1 cell noCPT,IL-1B inflam inh,ELG1 DNA repair,DT40 TDP1 CPT,HT1080-NT tox
Cn1c(=O)c(=O)n(C)c2cc(S(=O)(=O)NCCOc3ccccc3)ccc21,–,–,–,–,–,–
COc1ccc(CCNC(=O)[C@H](C)N2C(=O)N3CCc4c([nH]c5ccccc45)[C@@]3(C)C2=O)cc1OC,–,?,–,?,?,–
Cc1cnc(-n2ncc(C(=O)NCCc3cccnc3)c2C)nc1-c1cccs1,·,21µM,·,·,–[9.04 µM],·
Cc1ccc(-c2onc3ccc(C=O)cc23)cc1,–,18.4µM,–,?,16.4µM,–
CC(=O)NC1=C(Nc2ccc(N(C)C)cc2)C(=O)c2ccccc2C1=O,13µM,?,–,?,13µM,?
CCCCCn1c(N2CCN(Cc3ccccc3)CC2)nc2c1c(=O)[nH]c(=O)n2C,–,?,–,16.4µM,?,–
O=C(N=Nc1c(O)n(Cc2ccccc2)c2ccccc12)c1cc2ccccc2cc1O,–,15µM,–,?,?,–
CC(=O)c1c(C)n(CC(=O)NCc2ccc3c(c2)OCO3)c2ccccc12,–,14µM,–,?,13µM,?
CCN(Cc1ccc2c(c1)OCO2)C(=O)/C=C/c1cccc(Br)c1,–,?,–,–,–,–
O=C(NNC(=O)c1cc(-c2cccnc2)nc2ccccc12)Nc1ccc(Cl)cc1,?,?,-96.4,?,?,?
Cc1ccc(NC(=O)c2nc(S(=O)(=O)Cc3ccccc3)ncc2Cl)cc1,6.5µM,0.92µM,-103,?,1.5µM,18µM
COC(=O)C(C(=O)OC)c1cc2c(cc1CNS(=O)(=O)c1ccc(C)cc1)OCO2,–,–,–,·,–,–
CCOc1ccc(NC(=O)Cn2c(=O)n(CCCCC(=O)NCc3ccc4c(c3)OCO4)c(=O)c3ccccc32)cc1,·,–,·,·,?,·
CCc1ccc(NC(=O)CSc2nc3cc(C(=O)OC)ccc3c(=O)n2Cc2ccco2)cc1,–,10µM,–,?,16µM,–
Oc1[nH]c2ccccc2c1C=Nc1ccc2c(c1)OCCO2,–,?,-90,?,?,–
Cc1ccc(-n2c(SCC(=O)NCc3ccc(F)cc3)nc3c([nH]c4ccccc43)c2=O)cc1,·,23µM,·,·,18µM,·
CCOC(=O)c1cnc2c(C)cc(C)cc2c1Nc1cccc(C(=O)O)c1,·,14.6µM,·,·,13µM,·
Cc1ccc(S(=O)(=O)c2c(N)n(Cc3ccco3)c3nc4ccccc4nc23)cc1,?,18µM,–,–,?,?
CN(C)c1ccc(CN(C(=O)COc2ccccc2)C2CCS(=O)(=O)C2)cc1 (configuration not stated),–,–,–,–,–,–
CCOC(=O)c1nc(Nc2ccc(N3CCC(C)CC3)cc2)c2ccccc2n1,–,5.8µM,–,5.8µM,7.31µM,–
N#Cc1nc(N2CCCC2)nc(N(c2ccccc2)c2ccccc2)n1,·,–,·,·,–,·
NC(=O)NC(=O)COC(=O)/C=C/c1cccs1,–,–,–,–,–,–
O=C1OC2C(O)COC23OC(O)CCC13O (configuration not stated),–,–,–,·,–,–
